Source: PubChem BioAssay
Shown are actives, neighbours in structure and some others; about 12% of the full set was active somewhere.
HP1b binding inh: HP1-beta chromodomain-methylated histone interaction inhibition; P83916; AlphaScreen HP1-beta / biotin-H3K9me3 peptide binding; Potency, µM (titrated, usually from 114 µM), without a hit: at the highest dose activity change, negative = inhibition, hits mostly inhibitors; 0.56% of 390,000 active; AID 540317; further: nearly all actives have a fitted effect of over 70% in size
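Compound inhibition of the preformed complex between 50 nM HP1-beta and 50 nM biotinylated H3K9me3 peptide was read by AlphaScreen. Buffer was PBS pH 7.4 with 0.01% Tween-20. Incubations ran 30 min at room temperature, with 10 ug/mL donor/acceptor beads.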
JMJD2A Tudor inh: inhibitors of human JMJD2A Tudor domain; O75164; AlphaScreen JMJD2A-Tudor / H3K4me3 peptide binding; Potency, µM (series often up to 114 µM), inactives show at the highest dose activity change, negative = inhibition, hits mostly inhibitors; 4.4% of 390,000 active; further: on the % scale 0 is the no-effect control and ±100 the full control effect; nearly all actives have a fitted effect of over 50% in size
BAZ2B block: blocks human BAZ2B | AlphaScreen BAZ2B-H3K14Ac peptide displacement | Potency, µM (titrated, usually from 114 µM), without a hit: at the highest dose activity change, negative = inhibition, hits mostly inhibitors | 4.4% of 360,000 active | AID 504333; further: on the % scale 0 is the no-effect control and ±100 the full control effect; nearly all actives have a fitted effect of over 60% in size
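Multi-concentration screen (max 110 uM) measuring displacement of acetylated histone H3 peptide from BAZ2B by AlphaScreen, using 50 nM protein, 50 nM peptide and 10 ug/mL streptavidin donor plus Ni-chelate acceptor beads.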
PLK1 PBD inh: PLK1 (human) polo-box domain binding inhibition; Potency, µM, for the others: max response, negative = inhibition, actives largely listed as inhibitors; AID 720504; P53350; Plk1 PBD binding of FITC phosphopeptide, fluorescence polarization; 2.8% of 360,000 active; further: series mostly up to about 57 µM; on the % scale 0 is the no-effect control and ±100 the full control effect; nearly all actives have a fitted effect of over 65% in size
Target sequence (P53350 whole entry, looked up, the tested form may be a part): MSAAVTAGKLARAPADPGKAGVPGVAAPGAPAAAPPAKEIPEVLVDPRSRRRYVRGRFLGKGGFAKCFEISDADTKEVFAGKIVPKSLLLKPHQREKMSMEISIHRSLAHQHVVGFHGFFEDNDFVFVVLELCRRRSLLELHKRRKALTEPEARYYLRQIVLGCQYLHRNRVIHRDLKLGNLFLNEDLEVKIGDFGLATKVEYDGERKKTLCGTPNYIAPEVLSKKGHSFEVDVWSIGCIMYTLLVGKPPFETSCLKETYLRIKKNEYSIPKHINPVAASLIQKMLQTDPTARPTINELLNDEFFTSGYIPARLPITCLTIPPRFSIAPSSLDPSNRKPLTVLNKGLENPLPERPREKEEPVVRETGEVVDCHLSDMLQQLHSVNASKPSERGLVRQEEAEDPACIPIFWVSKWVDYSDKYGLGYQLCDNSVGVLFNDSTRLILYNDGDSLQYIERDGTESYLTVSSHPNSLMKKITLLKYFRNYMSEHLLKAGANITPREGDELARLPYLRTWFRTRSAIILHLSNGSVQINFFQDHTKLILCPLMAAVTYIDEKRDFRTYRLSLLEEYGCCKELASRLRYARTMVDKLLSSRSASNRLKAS
G9a inh: G9a (human) methyltransferase inhibition | Q96KQ7 | G9a H3K9 monomethylation, AlphaScreen, 2 h | Potency, µM (series often up to 102 µM), without a hit: top-dose activity, negative = inhibition, most hits filed as inhibitors | 8.8% of 350,000 active; further: on the % scale 0 is the no-effect control and ±100 the full control effect; nearly all actives have a fitted effect of over 75% in size
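Methyltransferase reactions run at room temperature for 2 h (20 nM enzyme, 500 nM biotin-H3K9 peptide, 20 uM SAM) after a 15 min compound preincubation; product detected by AlphaScreen beads and anti-H3K9me1 antibody.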
Sfp PPTase inh: inhibitors of Bacillus subtilis Sfp phosphopantetheinyl transferase. Biochemical Sfp PPTase activity, qHTS. AID 1490. Potency, µM, for inactives: largest response in the series, negative = inhibition, most hits filed as inhibitors. 3.5% of 310,000 active. Q9F4F7;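 further: the enzyme is Sfp with the accession as filed and its product quenches rhodamine fluorescence; 0% = enzyme reaction without inhibitor and -100% = no enzyme wells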
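Sfp 15 nM + cpd, 15 min RT; start w/ rhodamine-CoA 5 uM, BHQ-2-YbbR 12.5 uM (final); 50 mM Hepes pH 7.6, 10 mM MgCl2, 0.01% NP-40, 0.01% BSA; read 525/598 nm at 0 and 30 min.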
Numbers without * were called inactive; u = inconclusive; x = not tested or not shown; ! = a repeat was not active; [ ] = dose if it differs, or a comment. The call rests on the fitted dose curve; in most records, active means well fitted curve in the direction sought with a large enough effect; inconclusive means small, poorly fitted or top-dose-only effect, or another doubt; inactive means no such curve, though single readings can be large; an effect the other way counts as inactive or inconclusive. Potency means the concentration at half of the fitted maximal effect.

SMILES | HP1b binding inh | JMJD2A Tudor inh | BAZ2B block | PLK1 PBD inh | G9a inh | Sfp PPTase inh
COC(=O)[C@@]1(Cc2ccc(OC)cc2)[C@H]2c3cc(C(=O)N(C)C)n(CCc4ccc(OC)c(Br)c4)c3C[C@H]2CN1C(=O)c1ccccc1 | x | x | u | x | 40µM* | -7%
CCOC(=O)c1c(-c2ccc(C)cc2)csc1NC(=O)CCN1CCOCC1 | u | 6.3µM* | 32µM* | -10% | 10µM* | u
COCCN(C(=O)COC(=O)Cc1coc2cc3c(cc12)CCC3)c1c(N)n(Cc2ccccc2)c(=O)[nH]c1=O | u | 45µM* | 50µM* | -9% | 40µM* | x
Cc1c(O)ccc(-c2n[nH]c(C(=O)O)c2-c2nc3ccccc3s2)c1O | 24% | -7% | u | -16% | 45µM* | 2%
CCn1nc(C)cc1C(=O)N1CCCC(C(=O)c2ccc(OC)cc2C)C1 (stereo not given) | 25% | 12% | -10% | -1% | 2% | 2%
Cc1ccc2c(ccc[n+]2CC(=O)c2ccccc2)c1 | 28% | -16% | 7% | -8% | -4%[59 µM] | 9%
CC1=C(C)/C(=N/OC(=O)c2cccc([N+](=O)[O-])c2)C=CC1=O | 10% | -29% | -23% | 4.2µM* | 10µM* | 18%
COc1ccc([C@H]2[C@H](C(=O)OC(C)(C)C)N3N=Cc4ccccc4C3C23C(=O)c2ccccc2C3=O)cc1OC (stereo not given in full) | -22% | u | 18µM* | u | u | -10%
O=C(CN1CCN(Cc2cccc3ccccc23)CC1)NCCc1ccccc1 | 28% | -31% | -17% | -1% | -12% | 4%
CNC(=O)COC(=O)/C=C/c1cn(-c2ccccc2)nc1-c1ccc(C)o1 | 19% | -2% | -4% | -16% | x | 50µM*
CCCCCNC(=O)c1ccc2c(=O)[nH]c3c(C(=O)NCC4CCCO4)sc(=S)n3c2c1 (stereo not given) | u | -33%[57.1 µM] | -39% | 27µM* | u | 50µM*
Cc1ccc(-c2nc(C(=O)NCc3ccc(Cl)cc3)c3n2CCCCC3)cc1 | 16% | -7% | 4% | x | 6%[59 µM] | x
O=[N+]([O-])c1ccc(SCCc2ccccn2)cc1 | -17% | -33% | -21% | 17µM* | 13µM* | u
CCc1ccc(C(=O)c2cn(CC(=O)Nc3ccc4c(c3)OCO4)c3ccc(Cl)cc3c2=O)cc1 | 15% | -13% | -27% | x | -3%[59 µM] | x
CC(c1ccccc1)C1OCC(C[N+]2(C)CCCCC2)O1 (stereo not given) | u | 56µM* | -19% | -27% | u | 6%
CC(=O)c1cnc2nc(SCc3ccc(C)cc3)nn2c1C | 1% | u | -2% | 24µM* | 22% | 6%
COCC(=O)Nc1ccc(Nc2ccccc2)cc1 | -7% | -24% | 40µM* | -13% | u | 71µM*
Cc1c(NC(=O)COC(=O)c2ccccc2Cl)c(=O)n(-c2ccccc2)n1C | 3% | -16% | 1% | -7% | 4% | 13%
COc1cc(C(C)=O)ccc1OCC(O)CNCC(O)c1ccccc1 (stereo not given) | u | 28µM* | 56µM* | 4% | 24% | -23%
Cc1ccc(C)c(Oc2coc3cc(OC(=O)c4cccs4)ccc3c2=O)c1 | -1% | -9%[11.4 µM] | x | 9.5µM* | x | x
COc1cccc(OC)c1C(=O)Nc1ccc(C(=O)c2ccncc2)cc1 | 29% | -2% | 6% | 1% | -10%[0.501 µM] | x
CC(=O)NC1=NN(C(C)=O)C(c2ccccc2)S1 (stereo not given) | -24% | 11µM* | -13% | 4.7µM* | 2% | 6%
O=C(COc1cccc2cccnc12)NNC(=O)Nc1ccccc1 | 31% | -8% | -29% | -3% | -1% | 9%
Cc1ccc(NC(=O)CSCC(=O)N(CCC(C)C)c2c(N)n(Cc3ccccc3)c(=O)[nH]c2=O)cc1 | 16% | -22% | -9% | -4% | 56µM* | x
CCCn1c(N/N=C\C=C\c2ccccc2)nc2c1c(=O)[nH]c(=O)n2C | -4% | -29% | x | 0% | -44% | -24%
SMILES | HP1b binding inh | JMJD2A Tudor inh | BAZ2B block | PLK1 PBD inh | G9a inh | Sfp PPTase inh
Nc1nnc(/C=C/c2ccccc2Cl)s1 | 6% | 2% | 2% | u | 50µM* | -24%
O=S(=O)(c1ccc(-c2csc(=Nc3ccc(F)cc3)n2CCCCCCO)cc1)N1CCCC1 | u | 40µM* | u | x | 13µM* | x
O=C(OCc1cnc(Cl)s1)c1c(F)cccc1F | 43% | u | 13% | 24µM* | 12% | 12%
CC(=O)Nc1ccc(S(=O)(=O)Nc2cc(Cl)ccc2N2CCOCC2)cc1 | 8% | -25% | x | -2% | x | x
CCOc1ccccc1N=c1oc2cc(O)ccc2cc1C(=O)NCC1CCCO1 (stereo not given) | 16% | -30% | -32% | -1% | u | 4%
Cc1nc(S/C(=C\c2ccc(-c3ccc(C(=O)O)c(Cl)c3)o2)C(=O)O)n[nH]1 | 20µM* | 25µM* | 14µM* | u | 4µM* | 6.3µM*
Clc1ccccc1-c1nc(/C=N/N2CCOCC2)c2ccccn12 | u | u | x | 24µM* | 28µM* | 89µM*
COc1cccc(C(=O)Oc2ccc(/C=N/Nc3ccc(C(=O)O)cc3)cc2OC)c1 | -6% | u | 50µM* | u | x | u
O=C(COC(=O)C(Cc1ccccc1)NC(=O)c1ccc(Cl)cc1)c1ccc(Cl)cc1 (stereo not given) | 19% | -23% | 1% | 11µM* | 3%[59 µM] | 28%
Cc1nc2ccccc2c(=O)n1Cc1ccco1 | 55% | -3% | -3% | 1% | 8% | 8%
Cc1ccc(NC(=O)CSc2nnc(-c3cccnc3)o2)c(C)c1 | 33% | -14% | 3% | u | 45µM* | x
CCCCn1c(NS(=O)(=O)c2ccc(C)cc2)c(S(=O)(=O)c2ccccc2)c2nc3ccccc3nc21 | 54% | 16% | 14% | 9.5µM* | u | 12%
Cc1cccc(Cn2cccc2CNS(=O)(=O)c2ccc(C)c(C)c2)c1 | 28% | -5% | 0% | x | -26%[59 µM] | x
COc1ccc(CNCC(C)NCc2ccc(OC)c(OC)c2)cc1OC (stereo not given) | 36% | -18% | -1% | -13% | -13% | -7%
O=C(/C=C/c1ccccc1Cl)c1ccc(O)cc1 | -38% | -18% | -23% | -3% | -12% | -8%
CCN(CC)CCN(C(=O)c1c(F)cccc1F)c1nc2cc(C)cc(C)c2s1 | 26% | u | x | 1% | 56µM* | -23%
Cc1oc2cc(Br)c(O)c(Br)c2c1-c1ccccc1 | -10% | -2% | -6% | -10% | u | 1%
Cc1cc(C)c(NC(=O)Cn2c(=O)oc3cc(S(=O)(=O)N4CCCCCC4)ccc32)c(C)c1 | 35% | -7% | 5% | x | 9%[59 µM] | x
Cc1ccc2cc(C)c3nnc(SCc4ccc(C(=O)O)cc4)n3c2c1C | 27% | 40µM* | u | u | x | -7%
CCc1ccc(N2CC(C(=O)Nc3ccc(S(=O)(=O)N4CCOCC4)cc3)CC2=O)cc1 (stereo not given) | 9% | -10% | -11% | 0% | 50µM* | x
CCOc1ccc(NC(=O)[C@H](Cc2ccccc2)NC(=O)C2CCNCC2)cc1 | 22% | -15% | -25% | -16% | x | 12%
